# Test results published in PubChem BioAssay AID1159506 (National Center for Advancing Translational Sciences (NCATS), 2015).
# The full ranking holds about 59,000 sequences; the median of the read-out is about -0.00055, and the lowest 2% start at about -2. This excerpt belongs to a sample that is enriched for the lowest values.
# Test: Identification of proteins required for the processing of the EWS-FLI1 nascent transcript;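 note: robust z of luciferase light less the median z of siRNAs with the same seed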
# Settings: TC32 Ewing sarcoma NR0B1-luc vs CMV-luc (EWS-FLI1 target promoter against control promoter), 48 h; screened at 20 nM (by protocol)
# Summary of the method: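 Readout: OneGlo luminescence, 48 h post-transfection, TC32-NR0B1-luc vs TC32-CMV-luc in parallel. siRNA 20 nM final, RNAiMax lipid, 600 cells/well; z-score-MAD transformed, then seed-adjusted.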
row,Sequence,seed-corrected z-score
1,UUCCUAAUACCACAAUUGC against NKIRAS1,-0.00171
2,AAAGAGAUAAUGUUCCUCC against FAM180B,0.869
3,AUCGGUAAGAUCCUAAUGG against VPS13A,0.281
4,AGAGUGUAAUGAGUCUUUG against SCAPER,0.141
5,UAACUGUUCACCGCGUCCA against LINC01530,-0.696
6,UCUGUCUAAAUAACUUAUU against NAT8L,-0.913
7,AUAUAGGAUCUUAUUGUGC against B4GAT1,-0.205
8,UGGUUGUACGCGAUGUCCG against FZD1,-3.54
9,UGUACUGUCAGACUAAUGC against MRGPRX3,-0.749
10,UUUUCUCCCUUUAUAAGGC against OXCT1,1.02
11,UUCUUAGACACGUAGUACC against KAT2B,0.834
12,UGUAGAAUGAUCACCAACC against PCNX4,0.471
13,UGAUCUAUGAGUACGUCCG against SBNO1,-0.107
14,AAUGAUGAAUCCACCUUCG against ARMC10P1,-0.435
15,UAGGUAAUAAUUCACAAUG against CCL19,-0.226
16,UUGGAGCACUGUAAAGGCC against ZFP14,0.456
17,UCAUUUUACCUCUUCCAUC against GADL1,0.676
18,ACGGUUUCAAUAUCUAACG against FAM160B1,-14.4
19,UUUUAUUCGAAAUUCUGCA against ITGB1BP1,0.195
20,UACUGGUAAAAGGUGUUCC against C6orf58,0.5
21,UUCAGACUUGUUUUCACCC against POU1F1,-0.00706
22,UUGUCUUCCUCCAUUGUCG against TSGA10IP,-0.628
23,UUCCCAUUGAUACUCAUGG against LECT1,-0.035

row,Sequence,seed-corrected z-score
1,UCUGGUUUUUGUACCCGCC against LOC403323,-0.673
2,UUAGCAACCACGGACACUG against ACR,0.604
3,UCGCUGUCGAGCAGUAAGC against INO80B,-2.1
4,UCUUGUAGCGGAAAAGGCC against DUSP2,0.0146
5,UAAGGUAAUGAUUACCACC against RBKS,-0.288
6,UAAUCUAAUCCUUCUAAAG against PCDHGA7,1.3
7,UUACUUUGUAGAUACAACA against FAM201A,-1.74
8,UCAUUUUCGACCACCUUUC against WBSCR16,-0.738
9,UUUGCGGUCAGGUUUCACC against MTNR1A,-0.693
10,UAAUCCUGACUUUCAAUUG against PAGE3,-0.446
11,UUGGGAUUAACACUUGUGA against LINC00851,-2.42
12,AAGUUUAUAUACACUUUUG against NDUFS6,0.771
13,UUAGCUGUGAGUGCUUUCC against TNFRSF11A,-2.35
14,UUCGAAAUGCCUGAUAGCC against P3H2,0.287
15,UAUAUCGACAGCUCAGCUC against SUPT6H,-4.43
16,ACAGUUAGUAUUGUACUUG against ZNF280C,0.315
17,ACGAUUACAACUUCGAUCC against DOCK7,1.63
18,UAAUCAUCCCGACCAACGC against P2RY10,-0.625
19,AAUCUGUCUGUAGGUAUCC against TBC1D22B,-0.38
20,UAAUGAGCAGUGACUCUGG against BTBD11,0.456
21,UUCAUUAUUAUCUCAGGAG against RFC3,-1.02
22,UAAGGCUCCAGCAUAACAG against MIR924HG,0.428
23,UUAGGCUCUUUGUAUGUCC against ELOVL4,0.198

row,Sequence,seed-corrected z-score
1,UUGAUUUCCACGUUGCAUC against SLC10A2,-2.5
2,UCUUUGCUAGGUAAAAAGC against PRUNE,1.32
3,UUGUCUUUUACUUCCAUCC against CLEC7A,-1.06
4,UUCACGAGUAGAGAUGUGG against ULK4,-0.0896
5,UUUUCGAGGACAUUGACUG against FMN1,0.159
6,UGAGGAGCGACAAUCUUCC against TFAP2C,-0.276
7,UUCUUACUCCAAUAUCUCC against WWC2,-0.0295
8,UUCGUUAUCAAUGCAGUAG against TUBB4B,-1.5
9,UCACUGUCAAACUCGUGCC against ARHGAP33,-2.08
10,UACUCUGUUAGGAAGACCG against TECR,0.271
11,UUUUCGUGAUGCUUGGUCC against NDEL1,1.78
12,AGUUUAGCUAUGACAAUGG against C2orf66,0.917
13,UGAACCUCUAGACUCAUAG against ZDBF2,-0.0347
14,UGAGGGUUUAGCAUCAAGC against PCGF1,-1.47
15,AUUGAUAUAAGGAUCAACA against OR5K1,0.45
16,AAAGUACUCCGUAUUUCCC against SLC35D2,-1.42
17,UAUUAUUAAAGUGAGAUGG against SNCA,0.375
18,UCUACAAGUAAUGAAGGCC against ZFP62,0.853
19,AAGUGGUCAAAAUCCGCUC against LOC728613,-1.66
20,AAACCUAUUAACUUCAAGC against CHKA,-0.134
21,UUUGGUUGAAGGGACCCUC against OR1J2,0.501
22,AAAAGUCCAAACAAUACCC against GPR156,-0.327
23,UGGGAUUUUAAAACGGCGG against DPP9,0.0729

row,Sequence,seed-corrected z-score
1,AAGCGGGAUGAAGAAAUCC against GSX2,3.22
2,UCAAUGCCUCUGAUUGUUG against SPATA31D5P,-1.51
3,UUAGGUGCGCGGCUAACUG against COL9A3,-2.65
4,UUUAGUAACAGCCCAGUUC against CCDC36,-0.277
5,UUCUUGUUGGAUAAUGCUG against RFX8,0.126
6,UUGGUGAAUAGUCUCUUUC against RPS2P45,-0.275
7,UACAAGAAUAGUCACAAUG against OR5H1,0.319
8,UUCAUAGCCUCUUCAAUGG against SPAG7,-1.44
9,AAUGAGUAAAAAGUGAAUU against HTN1,-0.556
10,AUAGGUACUGCACUGCAGG against GPS2,-0.377
11,AUAGGAGAUCGCAUCGCCC against CACFD1,-0.00387
12,UCUCAGGAUAGGAACCACC against SPRR2G,-0.114
13,UUCUUAUAACCAUUGACUG against SLCO1B3,0.328
14,UAAAUUUGCAUGAAGGUGU against TMEM179,0.108
15,UUCUUUCUCACGGUCACUC against LOC728445,-0.746
16,AGCUGGAUCAUUUCUACAG against PKDCC,-2.45
17,UUGGGUGUCAGCAGUACUG against PRRC2A,-2.05
18,UUGACUACGAUGAGCUUGC against ETV3L,1.16
19,UCCCGUACCAAGGGUAGCU against FAM78B,0.456
20,UGUCAUGCAAUAAGAAUCU against NLGN4Y,0.297
21,AUCCGGAUCAUCGAGUCUG against ATP1B4,-0.782
22,UAUCCUUCAGGCUAAGAUG against SGOL1,-2.83
23,AAAACUACCGUUUGUGCAU against RPS27,0.994

row,Sequence,seed-corrected z-score
1,UCAGGUACAAUUCUGAUUC against KRT38,-0.223
2,AAGCCGAAAAUUGAUCUGC against GLDC,0.214
3,UUUCGGCACUGCAAAGUCG against ATP10A,0.235
4,UAAUGCAUCUUCAAAAUUC against LOC730338,0.94
5,UACUGCUUCGUAUCUGUCC against PIH1D2,-2.13
6,AUAGUUAUUCUUGUCGGGC against HVCN1,-0.696
7,UGCAGUACUGAAGAUAACG against EOGT,-1.09
8,AGUGUAACAGACAUCAUGC against DLAT,-0.966
9,UUCCAGACCAUGAGAUGCC against PIGO,-0.121
10,UCCAGCUGAACUGUCACUC against TBX10,-0.201
11,UCUUUGAGCAGCUUCCAGC against SOX4,-5.6
12,UACAGUAGCACUGCCCUGU against LAMA5,-2.69
13,UGUGCAACUGGUCUUGUGC against BBS4,0.33
14,AAGUGGACUUGAGAUGUGG against PPP1R1A,-0.084
15,UGUGCGAGAACAUUCCUGC against HIP1R,0.0278
16,UGUAGUCACACCAGAGAGG against FAM180B,-2.49
17,UGGGUUGUAGAGAUCUACC against AKAP4,0.156
18,AUCGGCAAAGUAAUUCUGG against NECAB3,0.533
19,UGGGAUCUCAGCUGUAUCC against XAGE1E,-2.37
20,UAUUGAAGGACUCCUGAUC against RAB1A,0.0899
21,AACAUAGCUAAAGUUGUUG against SLC16A5,-3.24
22,UUGUUCUAAAGUAUCCUCC against NDC80,-2.14
23,ACCUUAGUAAGAUCCAUUC against OSBPL9,0.727

row,Sequence,seed-corrected z-score
1,UUUAAUGUAACUCCCACUU against DLGAP2,0.4
2,UGAAGUUACAUUCAGUUCU against ZFAND3,0.106
3,UCAAGUCCGACUUGGAGCG against FAM110A,-0.0203
4,AAUCUUAAAUUUUCCGAGC against RGS7,-0.282
5,UCUGGUUCCUCGGCGAAGU against PRSS53,-2.84
6,UUGUGGUAGAUCUGGACGC against VASP,-2.15
7,UUGGUUAACCAGGUUCACC against LOC390282,-2.14
8,AGAUGAAAAAGUAAGGCCG against TRIM58,-0.628
9,UAUCCCAAUACAAAGUACU against RCE1,-1.06
10,AAUAUUGUAAGAAGAAGGG against NT5C3B,0.882
11,AACAUAGCUAAAAUGAUCC against CLMN,-2.28
12,UCAGGUGCAAUUGGGAGCU against TCEB1P3,-2.71
13,AAUCUUCGUAAGACUAUCC against C9orf50,-2.07
14,UCAUAGAAGAGGUCUGUCU against PHF5A,-2.2
15,UGACUUUACCUCAAAGUUG against PRPF19,-0.0138
16,UCUUCUUUAGUCUUCCUGC against STMND1,-1.04
17,UACUUGGACAAGUCCAAGA against LSM7,0.593
18,AAAGAUGCAACCAAUGCUC against CDK3,-0.134
